The values below come from article PMC4336329 (PLoS ONE, 2015).

Screen size: about 310,000 compounds; about 14,000 (4.5%) showed an effect of 50% or more. Effects have a minus sign here. This is one part of a sample in which strong results are shown more often than they occur.
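Further: peak tail current of the secondary pulse compared with the same well before compound.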

The assay deals with human ether-à-go-go-related gene (hERG) potassium channel (human, UniProt Q12809). Description: primary screen, population patch clamp on CHO cells stably expressing hERG; higher = less effect of the substance.
Sequence of human ether-à-go-go-related gene (hERG) potassium channel (Q12809 whole entry, looked up): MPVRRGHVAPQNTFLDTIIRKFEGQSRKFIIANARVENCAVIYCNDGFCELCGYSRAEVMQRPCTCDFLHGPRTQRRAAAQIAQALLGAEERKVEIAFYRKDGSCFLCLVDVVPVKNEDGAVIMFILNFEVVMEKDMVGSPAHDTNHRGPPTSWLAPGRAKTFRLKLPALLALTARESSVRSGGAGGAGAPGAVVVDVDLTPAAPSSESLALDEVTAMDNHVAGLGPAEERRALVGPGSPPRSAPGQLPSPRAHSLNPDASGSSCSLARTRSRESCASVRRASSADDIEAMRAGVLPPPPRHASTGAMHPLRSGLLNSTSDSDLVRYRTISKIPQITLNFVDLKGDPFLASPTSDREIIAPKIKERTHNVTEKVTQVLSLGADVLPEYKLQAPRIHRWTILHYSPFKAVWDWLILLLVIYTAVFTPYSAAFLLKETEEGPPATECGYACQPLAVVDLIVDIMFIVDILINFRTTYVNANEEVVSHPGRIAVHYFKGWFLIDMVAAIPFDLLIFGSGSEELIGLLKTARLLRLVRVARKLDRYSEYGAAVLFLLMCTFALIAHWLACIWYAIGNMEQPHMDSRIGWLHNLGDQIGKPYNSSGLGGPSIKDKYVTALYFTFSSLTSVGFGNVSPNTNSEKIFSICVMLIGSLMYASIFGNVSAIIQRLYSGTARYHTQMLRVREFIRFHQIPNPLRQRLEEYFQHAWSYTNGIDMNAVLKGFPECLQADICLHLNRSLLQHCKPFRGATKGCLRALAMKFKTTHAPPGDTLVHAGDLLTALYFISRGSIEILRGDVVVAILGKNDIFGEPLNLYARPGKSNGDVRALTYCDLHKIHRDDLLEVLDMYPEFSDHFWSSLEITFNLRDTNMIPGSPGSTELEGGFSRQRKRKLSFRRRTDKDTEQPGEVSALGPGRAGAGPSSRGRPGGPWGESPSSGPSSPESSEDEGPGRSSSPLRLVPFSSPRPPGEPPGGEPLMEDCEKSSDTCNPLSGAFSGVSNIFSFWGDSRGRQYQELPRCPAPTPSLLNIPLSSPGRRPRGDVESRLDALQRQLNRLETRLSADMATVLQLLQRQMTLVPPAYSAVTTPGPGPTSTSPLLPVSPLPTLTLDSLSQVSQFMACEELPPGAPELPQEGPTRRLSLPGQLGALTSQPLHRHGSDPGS
For the compound `CCOC(=O)c1c(C)[nH]c(C)c1C(=O)COC(=O)c1nc2nccc(C)n2n1`, the “hERG current change (%, negative = inhibition) at 10uM” value was 24.8%. For the compound `O=C(NCC1CCCCC1)c1cccc(Br)c1`, the “hERG current change (%, negative = inhibition) at 10uM” value is -3.31%. On to `COc1ccc(C(=O)N2CCN(Cc3cc(OC)c(O)c(OC)c3)CC2)cc1OC.O=C(O)C(=O)O`, for which the “hERG current change (%, negative = inhibition) at 10uM” value is on record as 8.89%. For the compound `O=C(O)CCN=CC1=C(O)CC(c2ccccc2)CC1=O` (stereo not shown), the “hERG current change (%, negative = inhibition) at 10uM” value is reported as 3.13%.

With `O=C(N/N=C/c1cccnc1)c1ccccc1`, the “hERG current change (%, negative = inhibition) at 10uM” value was 17.3%. The result for `CC1CCN(C(=S)c2ccc(O)cc2)CC1` reads -14.1%; that for `CCOC(=O)/C(C#N)=C/C=C1/C=CC=CN1C`, 3.01%.

With `COc1cc2c(cc1O)C[C@H]1c3c(cc(O)c(OC)c3-2)CCN1C`, the “hERG current change (%, negative = inhibition) at 10uM” value was -70.1%. For the compound `CC(=O)Nc1ccc(C(=O)NC(C)c2ccc(-n3ccnc3)cc2)cc1` (stereo not shown), the “hERG current change (%, negative = inhibition) at 10uM” value turned out to be 7.74%. Regarding `O=C(NCC1CCCO1)c1ccc2c(=O)n(Cc3ccc(Cl)cc3)c(=S)[nH]c2c1` (stereo not shown), the “hERG current change (%, negative = inhibition) at 10uM” value amounted to 6.02%.

For the compound `COc1ccc(S(=O)(=O)N(C)C)cc1NC(=O)COC(=O)CC1CCCC1`, the “hERG current change (%, negative = inhibition) at 10uM” value is -72.8%. In the case of `CC(=O)c1ccc(NS(=O)(=O)c2ccc3c(c2)CCC(=O)N3)cc1`, the “hERG current change (%, negative = inhibition) at 10uM” value was found to be 8.49%. `CCOCC(=O)Nc1ccc2c(c1)OCCO2`: the “hERG current change (%, negative = inhibition) at 10uM” value is given as 19.6%. Turning to `COc1ccc(C2c3ccc(O)cc3Oc3ncn(CCN4CCOCC4)c(=N)c32)cc1OC` (stereo not shown), the “hERG current change (%, negative = inhibition) at 10uM” value was -11.8%.

Turning to `CCN1CCN(CC(=O)Nc2ccc(OC(F)(F)F)cc2)CC1.Cl`, the “hERG current change (%, negative = inhibition) at 10uM” value is given as -69.1%. The result for `CN(C)c1ccc(C=NCCc2ccc(S(N)(=O)=O)cc2)cc1` reads 6.19%; that for `COc1ccccc1-c1nn(-c2ccccc2)cc1C(=O)N1CCN(C(=O)c2ccco2)CC1`, -36%. The result for `C[n+]1c2n(c3ccccc31)N=C(c1ccc(Cl)cc1)CS2.[Br-]` reads -69%. The result for `CCC(=O)Oc1ccc(-c2cnc3ccccc3n2)cc1` reads 13.5%; that for `OC(CSc1c(Cl)cccc1Cl)CN1CCN(c2ccc(F)cc2)CC1` (stereo not shown), -40.3%; that for `CC(C)Sc1nsc2nc(=O)c(/C=C3\C=Nc4ccccc43)c(N)n12`, 11.7%. As for `CCCCn1c(SCc2nc3ccccc3s2)nc2cc(S(N)(=O)=O)ccc21`, the “hERG current change (%, negative = inhibition) at 10uM” value is -37.5%. Consider `Cc1cc(C)nc(SCc2nc3ncccn3c2Br)n1`, for which the “hERG current change (%, negative = inhibition) at 10uM” value was -2.09%. The result for `O=c1[nH]ncn1-c1cccc(C(F)(F)F)c1` reads 10.8%; that for `Br.CCCCC1CC(CSC(=N)N)OC1=O` (stereo not shown), -1.27%. With `CC(C)N1CCN(C(=O)c2ccc([N+](=O)[O-])cc2)CC1`, the “hERG current change (%, negative = inhibition) at 10uM” value is recorded as -39.8%. The result for `Cc1ccc(C)c(Cn2nnc3c(=O)[nH]c(C4CCCN(C(=O)C5CCCCC5)C4)nc32)c1` (stereo not shown) reads -51.5%; that for `COc1ccc(-c2[nH]ncc2CN2CCC(C(=O)c3ccc(F)cc3)CC2)cc1`, -76.2%; that for `CCCCc1cc(=O)oc2cc(OCC(=O)N3C[C@H]4C[C@@H](C3)c3cccc(=O)n3C4)c(Cl)cc12`, -62.5%. The result for `COc1ccc(CCNC(=S)N(C)C)cc1OC` reads 32.8%; that for `COc1ccccc1COn1c(=O)c(-c2ccco2)[n+]([O-])c2ccccc21`, 5.96%.
